Consider 38 molecules from PubChem BioAssay (NCI).

Compounds without any hit were thinned out: in the full panel of roughly 83,000, 20% have a hit.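 Values shown are percent growth following 48 h exposure of cells in 96-well plates to a single concentration of compound; below 10 was considered active.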 Activity calls are given as the source filed them.

For this experiment, the system named is SK-MEL-5 melanoma. The experiment is described as follows: NCI-60 one-dose screen, 48 h (100 = growth as untreated, 0 = no growth, -100 = all killed). To be noted: 10 µM unless noted.
Consider `O=C1OC(Cc2ccccc2)C1c1ccccc1` (stereo not drawn), for which the growth is 98.9% (inactive).

With `O=C1Nc2cc(-c3ccc(NC(=O)c4ccccc4)cc3)ccc2/C1=C/c1ccc[nH]1`, the growth was 103% (inactive). For `O=C(N/N=C/c1cc2ccccc2n2nnnc12)Nc1ccccc1` the value was 101% (inactive).

Turning to `O=C1c2ccc3c4c(ccc(c24)C(=O)N1CCCNCc1ccccc1)C(=O)N(CCCNCc1ccccc1)C3=O`, the growth is -99.2% (active).

As for `C=C1C(=O)O[C@H]2[C@H]1CC/C(COC(=O)NCCc1c[nH]c3ccc(OC)cc13)=C\CC[C@@]1(C)O[C@@H]21`, the growth is 64.7% (inactive). With `CCOc1ccc(Nc2nc(-c3ccc4c(c3)NC(=O)CO4)cs2)cc1`, the growth was -11.2% (active). For `COc1ccc(C(=O)c2cc(C)c(OC)c(C)c2)c(OC)c1OC(=O)C(Cl)Cl` the value was -20.8% (active); for `CN(C)c1ccc(Nc2c3ccccc3nc3cc(NC(=O)CCN4CCCC4)ccc23)cc1`, 0.523% (active); for `Cc1nc(N)nc(N[C@@H](C)c2nc3cccc(NCc4ccc(C(=O)NO)cc4)c3c(=O)n2-c2ccccc2)n1`, 77.3% (inactive). On to `COc1ccc(C/C(=C(\C)c2ccc(OCCN3CCCC3)cc2)c2ccc(OCCN3CCCC3)cc2)cc1`, for which the growth is -48.8% (active). With `NC(=NCCCOc1ccc(F)cc1)Nc1ccc(Cl)cc1`, the growth was 4.33% (active). With `CCCOC(=O)N[C@H]1CCc2c(Cl)c(OC)c(OC)c(OC)c2-c2ccc(SC)c(=O)cc21` the figure was -10.3% (active); with `N#Cc1c(NC(=O)NCc2ccccc2)sc2c1CCCC2`, 13.3% (inactive); with `NCCCCCCNc1cc(-c2cccc(OC(F)(F)F)c2)nc2ccc(N3CCCC3)cc12`, -98.4% (active). In the case of `C[C@H]1[C@H](C)CC[C@]2(C(=O)NCC#CCN3CCN(C)CC3)CC[C@]3(C)C(=CC[C@@H]4[C@@]5(C)Cc6c([nH]c7ccccc67)C(C)(C)[C@@H]5CC[C@]43C)[C@H]12`, the growth is 88.5% (inactive). With `N#Cc1c(NCc2ccccc2I)sc2c1CCCCC2` the figure was 98.2% (inactive); with `CN1C(=O)NC(c2ccc3c(c2)OCO3)C=C1c1ccccc1` (stereo not drawn), 99% (inactive); with `COc1cc(/C=C\C(=O)O)ccc1OCc1ccccc1`, 94.2% (inactive).

With `CCN(CC)c1ccc(/C=N/NC(=O)CSc2nc3ccccc3c(=O)n2Cc2ccc(S(N)(=O)=O)cc2)c(O)c1`, the growth was 5.72% (active).

With `Cc1ccc(S(=O)(=O)NNC(=O)/C(=C\c2ccc(Cl)cc2)c2nc3ccccc3s2)cc1`, the growth is 94.9% (inactive).

For `CCOC(=O)[C@@H]1CCCN(S(=O)(=O)c2ccc(S(=O)(=O)N(CC)CC)c(F)c2)C1`, the growth was 18.8% (inactive). For `Cc1ccc(CNc2c3ccccc3nc3cc(NC(=O)CCN4CCCC4)ccc23)cc1` the value was 42.3% (inactive); for `COc1ccc(CC(C)=C(c2ccc(OCCN3CCCCCC3)cc2)c2ccc(OCCN3CCCCCC3)cc2)cc1`, -97.9% (active). For `CCCCNC(=O)Oc1ccc(/C(=C(\C)c2ccccc2)c2ccc(OCCN3CCCCC3)cc2)cc1` the value was 68.9% (inactive). In the case of `Cn1c2ccccc2c2c3c(c4c5ccccc5n(C)c4c21)C(=O)OC3`, the growth was 93.5% (inactive). Regarding `CNC(=O)c1cc(Cn2nc(C)c(NC(=O)Nc3ccc(Cl)c(C(F)(F)F)c3)c2C)ccn1`, the growth is 91.8% (inactive). With `O=C(Nc1ccc(NC(=O)c2cc(=O)[nH]c3ccccc23)cc1)Nc1cccc(Cl)c1` the figure was 92.9% (inactive); with `COc1ccc(C(=O)CSc2nc(-c3cc(OC)ccc3OC)cc(-c3ccc(Cl)cc3)c2C#N)cc1`, 36.6% (inactive); with `Cc1cc(C)c(S(=O)(=O)Oc2ccccc2[N+](=O)[O-])c(C)c1`, 6.18% (active). As to `O=C(CCN1CCCC1)Nc1ccc2c(NCc3ccccc3)c3ccccc3nc2c1`, the growth is 17.2% (inactive).

Turning to `CCN(CC)c1ccc(/C=N/NC(=O)CSc2nc3ccccc3c(=O)n2CCc2ccc(S(N)(=O)=O)cc2)c(O)c1`, the growth is 29.4% (inactive). For the molecule `O=C(CSc1nc2sc3c(c2c(=O)n1-c1ccc(Cl)cc1)CCCC3)Nc1nc(-c2cccc(Br)c2)cs1`, the growth was 82.8% (inactive).

As for `COc1ccc(C(C)=O)c(OC)c1`, the growth is 107% (inactive). Turning to `COc1cccc(-c2nc3occn3c2-c2ccnc(NCCCNS(=O)(=O)c3ccc(C(F)(F)F)cc3)n2)c1`, the growth was 68.6% (inactive). As to `C=C1C(=O)O[C@H]2[C@H]1CC/C(C(=O)NCCCCCNC(=O)/C1=C/CC[C@@]3(C)O[C@H]3[C@H]3OC(=O)C(=C)[C@@H]3CC1)=C\CC[C@@]1(C)O[C@@H]21`, the growth was 100% (inactive). With `C=C1C(=O)O[C@H]2[C@H]1CC/C(COC(=O)NCc1c[nH]c3ccc(F)cc13)=C\CC[C@@]1(C)O[C@@H]21` the figure was -14.9% (active). Take `Cc1cc2nc3c4cccc(O)c4n(CCN(C)C)c3nc2cc1C`: the growth is 39.3% (inactive).

Take `O=C(Cc1ccccc1)NNc1nc(Cl)nc(N2CCN(C(c3ccccc3)c3ccccc3)CC2)n1`: the growth was 99.8% (inactive).
